Test systems include K-562 leukemia; MALME-3M melanoma; MDA-MB-231 breast; RXF 393 renal; SF-268 CNS; SF-295 CNS; SF-539 CNS; UACC-257 melanoma; M14 melanoma; HCT-15 colon.
What all share (assay): NCI-60 one-dose screen, 48 h (100 = growth as untreated, 0 = no growth, -100 = all killed)
Common to all, as to details: 10 µM

Experimental findings from PubChem BioAssay (NCI) are described below.

Molecules are shown by their SMILES. About 83,000 compounds went through this panel and 20% of them were active in at least one assay; those are over-represented in the sample as a whole.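 Step 1: grow cells in 96-well plates. Step 2: add test compound at a single concentration. Step 3: incubate 48 h. Step 4: record percent growth.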 Unmarked numbers belong to inactive results. Calls of active or inactive are those of the source. Rule for the calls: active = growth percent below 10; inactive = the rest.

As to `COc1ccc2c(c1)O/C(=C\c1ccc([N+](=O)[O-])s1)C2=O`, the growth is -1.48% (active) with K-562 leukemia; 80% with MALME-3M melanoma; 37.4% in the experiment with MDA-MB-231 breast; -17.3% (active) in the experiment on RXF 393 renal; -9.02% (active) with SF-268 CNS; 69% with SF-295 CNS. Further, the growth with SF-539 CNS is 34.5%; with UACC-257 melanoma, 64.4%; in the experiment on M14 melanoma, 30.3%; with HCT-15 colon, 0.318% (active).

For `COc1ccc(Nc2ncnc3c2c(SC)nn3-c2ccccc2)cc1`, the growth in the experiment with K-562 leukemia is 94%; in the experiment on MALME-3M melanoma it was 93%; in the experiment on MDA-MB-231 breast it was 93.4%; in the experiment on RXF 393 renal, 81.3%; in the experiment with SF-268 CNS, 95.1%; in the experiment with SF-295 CNS, 88.7%. Besides, the growth in the experiment on SF-539 CNS is 99.3%; in the experiment on UACC-257 melanoma, 106%; with M14 melanoma, 94.4%; in the experiment with HCT-15 colon, 89.2%.

Consider `CN(C)c1ccc(/C=C/C=N/NC(=O)c2cc(O)c(O)c(O)c2)cc1`, for which the growth with K-562 leukemia is 27.1%; in the experiment on MALME-3M melanoma it was 88.9%; in the experiment with MDA-MB-231 breast, 85.4%; with RXF 393 renal it was 99.4%; in the experiment with SF-268 CNS, 94.6%; with SF-295 CNS it was 103%. Further, the growth in the experiment with SF-539 CNS is 89.8%; in the experiment on UACC-257 melanoma, 92.8%; in the experiment on M14 melanoma, 96.9%; in the experiment on HCT-15 colon, 94.2%.

Regarding `COc1ccc(CN2CCC(N3CCCC3=O)c3cc(Cl)ccc32)cc1` (stereo not given), the growth in the experiment on K-562 leukemia is 106%; in the experiment on MALME-3M melanoma, 88.6%; in the experiment on MDA-MB-231 breast, 123%; in the experiment with RXF 393 renal, 126%; in the experiment with SF-268 CNS it was 108%; with SF-295 CNS, 124%. Also, the growth in the experiment with SF-539 CNS is 110%; with UACC-257 melanoma, 112%; in the experiment with M14 melanoma it was 97%; in the experiment with HCT-15 colon, 104%.

Consider `COc1cc2cc3c(nc2cc1OC)CCN3Cc1ccc(NC(=O)Nc2cc(C(F)(F)F)cc(C(F)(F)F)c2)cc1`, for which the growth in the experiment on K-562 leukemia is 49.8%; with MALME-3M melanoma, 92.1%; in the experiment on MDA-MB-231 breast, 57.4%; in the experiment on RXF 393 renal, 82.5%; in the experiment on SF-268 CNS, 78.6%; with SF-295 CNS it was 69.6%. Also, the growth in the experiment on SF-539 CNS is 86.8%; in the experiment on UACC-257 melanoma, 89%; in the experiment on M14 melanoma, 77.4%; in the experiment with HCT-15 colon it was 76.1%.

As for `COc1ccc(NC2=NC(C)(CO)CS2)cc1` (stereo not given), the growth in the experiment with K-562 leukemia was 98.7%; with MALME-3M melanoma, 112%; with MDA-MB-231 breast, 97.5%; in the experiment on RXF 393 renal it was 130%; in the experiment with SF-268 CNS, 103%; with SF-295 CNS it was 109%. The growth is 89.7% in the experiment on SF-539 CNS, -25.7% (active) with UACC-257 melanoma, 101% with M14 melanoma and 90.3% in the experiment on HCT-15 colon.

Regarding `Nc1ncn(C2OC(CO)C(O)C2O)c(=O)n1` (stereo not given), the growth in the experiment on K-562 leukemia is -24% (active); with MALME-3M melanoma it was 15.1%; with MDA-MB-231 breast, 0.46% (active); with RXF 393 renal it was 10.6%; in the experiment on SF-268 CNS, 23.9%; with SF-295 CNS, 15.4%. For the same compound, the growth with SF-539 CNS is -24.4% (active); in the experiment with UACC-257 melanoma, 14.8%; with M14 melanoma, 1.16% (active); in the experiment with HCT-15 colon, -15.3% (active).

For `N#CCCN1C/C(=C/c2ccc(Br)cc2)C(=O)/C(=C/c2ccc(Br)cc2)C1`, the growth with K-562 leukemia was 3.42% (active); in the experiment on MALME-3M melanoma, -48.4% (active); in the experiment on MDA-MB-231 breast it was -39.4% (active); in the experiment on RXF 393 renal it was -89.1% (active); in the experiment on SF-268 CNS it was -36.2% (active); in the experiment with SF-295 CNS, -20.2% (active). For the same compound, the growth in the experiment with SF-539 CNS was -55.1% (active); with UACC-257 melanoma, -33.5% (active); in the experiment with M14 melanoma, -55.1% (active); in the experiment on HCT-15 colon, 0.513% (active).

Turning to `COc1cccc(Cn2c(-c3nonc3N)nc3ccccc32)c1`, the growth with K-562 leukemia is 9.47% (active); in the experiment with MALME-3M melanoma it was 68.3%; in the experiment on MDA-MB-231 breast, 27.7%; with RXF 393 renal it was -40.1% (active); in the experiment with SF-268 CNS, 42%; in the experiment on SF-295 CNS, -26.9% (active). Also, the growth with SF-539 CNS was -34.6% (active); in the experiment on UACC-257 melanoma it was 49.2%; in the experiment with M14 melanoma it was 20.4%; in the experiment on HCT-15 colon, 24.1%.

Regarding `COc1ccc(C2=Nc3c(C)nn(-c4ccccc4)c3NC(c3ccc(Oc4ccnc5cc(Cl)ccc45)c(OC)c3)C2)cc1` (stereo not given), the growth with K-562 leukemia was 62.2%; in the experiment with MALME-3M melanoma it was 95.6%; in the experiment on MDA-MB-231 breast, 58%; in the experiment with RXF 393 renal it was 80.4%; in the experiment on SF-268 CNS, 78.8%; in the experiment on SF-295 CNS, 93.1%. For the same compound, the growth is 92.2% in the experiment with SF-539 CNS, 98.3% in the experiment on UACC-257 melanoma, 95.1% with M14 melanoma and 62.9% in the experiment on HCT-15 colon.

Consider `CC(=O)O[C@]1(C)CC[C@H]2[C@H](CNCCc3ccc(Cl)cc3)C(=O)O[C@@H]2C2=C(C)C(=O)C[C@H]21`, for which the growth with K-562 leukemia was 79.4%; with MALME-3M melanoma, 84.2%; in the experiment with MDA-MB-231 breast it was 90.5%; with RXF 393 renal it was 115%; with SF-268 CNS it was 91%; with SF-295 CNS, 105%. The growth in the experiment with SF-539 CNS was 106%; in the experiment with UACC-257 melanoma, 76.4%; in the experiment on M14 melanoma it was 88.4%; in the experiment with HCT-15 colon it was 88.4%.

For the compound `O=S(=O)(NCCNc1nccc(-c2c(-c3ccc(F)cc3)nc3sccn23)n1)c1ccc2ccccc2c1`, the growth in the experiment with K-562 leukemia was 54.6%; with MALME-3M melanoma it was 81.2%; with MDA-MB-231 breast it was 98.3%; in the experiment with RXF 393 renal, 91.3%; in the experiment with SF-268 CNS, 68.3%; with SF-295 CNS it was 68.2%. In addition, the growth was 104% with SF-539 CNS, 71% with UACC-257 melanoma, 82.9% with M14 melanoma and 76.4% in the experiment on HCT-15 colon.

For the compound `O=C1/C(=C\c2ccc(F)cc2)CN(C(=O)c2ccccc2)C/C1=C\c1ccc(F)cc1`, the growth is 4.01% (active) in the experiment on K-562 leukemia; 8.3% (active) in the experiment on MALME-3M melanoma; -25.9% (active) with MDA-MB-231 breast; 26.6% in the experiment on RXF 393 renal; 26% in the experiment with SF-268 CNS; -3.21% (active) in the experiment with SF-295 CNS. Besides, the growth was 69.2% with SF-539 CNS, 36.5% with UACC-257 melanoma, 4.22% (active) in the experiment with M14 melanoma and 1.64% (active) in the experiment on HCT-15 colon.
